Inconclusive results are not listed. Unmarked numbers belong to inactive results. The source made the active and inactive calls. Calls come from the whole dose curve; as a rule, active = well fitted curve in either direction with a large enough effect (not every such curve was filed as active); inconclusive = small, poorly fitted or top-dose-only effect, or another doubt; inactive = flat fitted curve, though single readings scatter.
% is set by controls: 0 for no effect and ±100 for the full control effect.

A short description of this test: NFAT Signaling Pathway (AID 444).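 Note: carbachol stimulus at about its EC50 of 1 µM final.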 To be noted: Jurkat NFAT-bla M1, carbachol, beta-lactamase ratio, 5 h; at 7.69 µM (top of the series) unless noted. An outline of the steps:
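Jurkat cells carrying an NFAT-driven β-lactamase reporter and co-transfected muscarinic M1 receptor were treated with compound plus carbachol (1 uM final, an EC50 level) for 5 h at 37 °C. CCF4 loading followed for 1 h at RT; 460/530 nm ratio gave %activity.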
Turning to `Cn1cc(-c2nc3cnc(Oc4ccccc4)nc3n(C)c2=O)c2ccccc21`, the activity change, negative = inhibition was -2.6%. Under `CN(C)c1ncc2nc(-c3ccccc3)c(=O)n(-c3ccccc3)c2n1` stands 23.9%.

Regarding `CN1CCN(c2ncc3nc(-c4cc(F)cc(F)c4)c(=O)n(C4CC4)c3n2)CC1`, the activity change, negative = inhibition is -23.1%. In the case of `O=c1c(-c2ccc(F)cc2)nc2cnc(N3CCNCC3)nc2n1Cc1ccc(F)cc1`, the activity change, negative = inhibition was 163% [activator] (active).

As to `O=c1cnc2cnc(N3CCOCC3)nc2n1CCc1ccccc1`, the activity change, negative = inhibition was -13.2%. For `CN1CCN(c2ncncc2-c2ccc(C(=O)N(C)C)cc2)CC1`, the activity change, negative = inhibition was 4.17%. Consider `CC(=O)NCCNc1ncncc1-c1ccccc1C`, for which the activity change, negative = inhibition is 5.27%. Take `COCCn1c(=O)cnc2cnc(Oc3ccccc3)nc21`: the activity change, negative = inhibition was -0.802%. The result for `COCCn1c(=O)c(-c2ccc(Cl)cc2)nc2cnc(Oc3cccc(Cl)c3)nc21` reads -0.0987%. `COc1ccc(CNc2ccnc(-c3ccc4c(c3)OCO4)n2)c(OC)c1`: the activity change, negative = inhibition was -5.96%.

As to `COc1ncc2nc(-c3cc(F)cc(F)c3)c(=O)n(C)c2n1`, the activity change, negative = inhibition was -1.78%. Under `COc1cccc(Nc2ncc3nc(-c4ccccc4)c(=O)n(Cc4cccs4)c3n2)c1` stands -11.8%; under `COc1ccc(-c2nc3cnc(N4CCN(C)CC4)nc3n(Cc3ccc(F)cc3)c2=O)cc1`, 113% [activator] (active); under `COCCn1c(=O)c(-c2cc(F)cc(F)c2)nc2cnc(N3CCOCC3)nc21`, 18.8%. On to `CCNc1ncc2nc(-c3cn(C)c4ccccc34)c(=O)n(Cc3cccc(OC)c3)c2n1`, for which the activity change, negative = inhibition is 5.19%.

For the origin of these results see PubChem BioAssay (NCATS).
